Our source for the inhibition values is ChEMBL document CHEMBL1961873, “Compounds: GSK PKIS; Assays: Nanosyn kinase panel” (2012).

Assay [1] deals with High affinity nerve growth factor receptor (Homo sapiens) (UniProt P04629). The conditions noted are these: at 1 µM.
Assay [2] deals with BDNF/NT-3 growth factors receptor (Homo sapiens) (UniProt Q16620). The conditions noted are these: at 0.1 µM.
The target is the same in assay [3]. The conditions noted are these: at 1 µM.
Assay [4] addresses NT-3 growth factor receptor (Homo sapiens) (UniProt Q16288). The conditions noted are these: at 0.1 µM.
Assay [5] has the same target. The conditions noted are these: at 1 µM.
Assay [6] addresses T1, Tyrosine-protein kinase TXK (Homo sapiens) (UniProt P42681).
T1 sequence (whole entry): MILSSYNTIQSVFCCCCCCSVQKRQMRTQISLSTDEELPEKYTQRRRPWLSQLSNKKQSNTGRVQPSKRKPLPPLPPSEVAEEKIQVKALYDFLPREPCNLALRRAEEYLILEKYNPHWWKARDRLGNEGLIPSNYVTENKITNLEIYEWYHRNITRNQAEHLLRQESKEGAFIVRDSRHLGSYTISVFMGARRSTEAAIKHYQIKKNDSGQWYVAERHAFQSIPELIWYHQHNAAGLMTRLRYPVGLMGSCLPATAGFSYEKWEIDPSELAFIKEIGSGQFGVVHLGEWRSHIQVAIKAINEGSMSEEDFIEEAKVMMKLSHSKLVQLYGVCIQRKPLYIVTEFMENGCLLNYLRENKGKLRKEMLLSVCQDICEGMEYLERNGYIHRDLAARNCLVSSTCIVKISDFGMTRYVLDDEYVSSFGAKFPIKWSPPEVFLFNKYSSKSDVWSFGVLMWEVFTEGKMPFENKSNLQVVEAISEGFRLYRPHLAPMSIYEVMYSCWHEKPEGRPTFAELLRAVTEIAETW
The conditions noted are these: at 0.1 µM.

Assay [7] deals with T1, Tyrosine-protein kinase TXK (Homo sapiens). The conditions noted are these: at 1 µM.
For assay [8], the target named is Non-receptor tyrosine-protein kinase TYK2 (Homo sapiens) (UniProt P29597). The conditions noted are these: at 0.1 µM.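 Also: each value is a mean of the inhibition readings.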
Non-receptor tyrosine-protein kinase TYK2 (Homo sapiens), sequence (P29597 whole entry): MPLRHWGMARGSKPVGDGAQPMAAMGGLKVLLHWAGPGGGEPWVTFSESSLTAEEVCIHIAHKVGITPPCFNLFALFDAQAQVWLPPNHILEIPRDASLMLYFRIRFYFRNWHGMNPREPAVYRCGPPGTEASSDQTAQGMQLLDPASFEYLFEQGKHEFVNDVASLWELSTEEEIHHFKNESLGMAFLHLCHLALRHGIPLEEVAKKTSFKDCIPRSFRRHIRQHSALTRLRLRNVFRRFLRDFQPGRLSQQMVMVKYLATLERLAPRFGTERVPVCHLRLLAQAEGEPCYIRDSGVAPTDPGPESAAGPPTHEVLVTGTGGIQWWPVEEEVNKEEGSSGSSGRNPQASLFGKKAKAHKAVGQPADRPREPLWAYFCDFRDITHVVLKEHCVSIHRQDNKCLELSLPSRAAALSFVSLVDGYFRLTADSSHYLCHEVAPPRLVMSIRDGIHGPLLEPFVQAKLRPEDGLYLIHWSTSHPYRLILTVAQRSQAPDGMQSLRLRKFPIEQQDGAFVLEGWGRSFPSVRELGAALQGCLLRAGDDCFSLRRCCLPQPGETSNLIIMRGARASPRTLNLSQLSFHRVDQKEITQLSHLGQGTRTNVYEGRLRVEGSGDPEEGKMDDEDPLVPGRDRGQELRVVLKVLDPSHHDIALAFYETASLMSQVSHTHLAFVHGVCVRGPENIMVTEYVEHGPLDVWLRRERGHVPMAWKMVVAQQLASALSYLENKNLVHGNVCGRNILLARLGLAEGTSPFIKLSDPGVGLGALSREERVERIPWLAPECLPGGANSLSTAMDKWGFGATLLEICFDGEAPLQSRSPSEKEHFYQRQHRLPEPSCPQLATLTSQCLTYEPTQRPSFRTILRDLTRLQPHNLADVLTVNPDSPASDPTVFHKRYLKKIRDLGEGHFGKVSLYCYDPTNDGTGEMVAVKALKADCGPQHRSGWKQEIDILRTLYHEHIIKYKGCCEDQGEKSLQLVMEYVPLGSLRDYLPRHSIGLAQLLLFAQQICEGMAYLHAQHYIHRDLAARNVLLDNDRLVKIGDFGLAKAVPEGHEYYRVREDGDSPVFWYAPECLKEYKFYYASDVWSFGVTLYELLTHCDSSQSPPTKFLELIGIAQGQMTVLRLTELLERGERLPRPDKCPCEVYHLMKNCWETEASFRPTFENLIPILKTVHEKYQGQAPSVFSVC
Assay [9] concerns the target T2, Dual specificity protein kinase TTK (Homo sapiens) (UniProt P33981).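 Also: reported figures are mean TTK inhibition at 1 µM.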
T2 sequence (whole entry): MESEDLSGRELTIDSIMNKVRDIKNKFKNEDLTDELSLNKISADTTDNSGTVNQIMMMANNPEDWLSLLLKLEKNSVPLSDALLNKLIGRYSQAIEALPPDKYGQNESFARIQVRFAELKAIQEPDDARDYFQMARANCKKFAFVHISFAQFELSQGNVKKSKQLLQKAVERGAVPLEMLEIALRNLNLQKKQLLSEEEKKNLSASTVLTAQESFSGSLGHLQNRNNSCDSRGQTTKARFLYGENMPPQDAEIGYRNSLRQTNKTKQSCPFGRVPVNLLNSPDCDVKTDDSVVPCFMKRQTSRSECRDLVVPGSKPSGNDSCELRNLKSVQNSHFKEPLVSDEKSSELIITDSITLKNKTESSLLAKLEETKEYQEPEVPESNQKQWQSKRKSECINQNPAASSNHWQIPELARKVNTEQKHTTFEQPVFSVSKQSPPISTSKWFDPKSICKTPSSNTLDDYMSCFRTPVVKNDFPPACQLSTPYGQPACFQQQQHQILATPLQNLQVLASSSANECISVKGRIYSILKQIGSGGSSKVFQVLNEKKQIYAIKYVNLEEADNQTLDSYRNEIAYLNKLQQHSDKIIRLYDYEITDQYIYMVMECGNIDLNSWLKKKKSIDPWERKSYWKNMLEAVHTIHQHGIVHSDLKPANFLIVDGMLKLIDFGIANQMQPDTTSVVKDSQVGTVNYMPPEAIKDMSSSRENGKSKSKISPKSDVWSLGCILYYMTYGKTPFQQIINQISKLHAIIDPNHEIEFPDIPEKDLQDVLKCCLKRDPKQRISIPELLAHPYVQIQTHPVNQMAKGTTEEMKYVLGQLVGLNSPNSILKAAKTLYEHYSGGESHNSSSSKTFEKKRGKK
The conditions noted are these: at 1 µM.

Assay [10] has as its target T3, Aurora kinase A (Homo sapiens) (UniProt O14965).
T3 sequence (whole entry): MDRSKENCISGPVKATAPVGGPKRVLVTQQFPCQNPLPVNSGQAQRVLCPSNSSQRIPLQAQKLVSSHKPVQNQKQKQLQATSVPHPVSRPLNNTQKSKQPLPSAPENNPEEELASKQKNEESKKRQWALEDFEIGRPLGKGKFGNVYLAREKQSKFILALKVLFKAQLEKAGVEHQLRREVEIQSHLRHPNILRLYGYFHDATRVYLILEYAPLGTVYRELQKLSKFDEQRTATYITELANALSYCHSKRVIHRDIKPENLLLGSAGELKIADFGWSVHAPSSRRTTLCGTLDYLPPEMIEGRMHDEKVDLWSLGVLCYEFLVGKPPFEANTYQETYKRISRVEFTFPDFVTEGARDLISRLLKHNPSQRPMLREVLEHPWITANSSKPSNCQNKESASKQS
The conditions noted are these: at 0.1 µM.

Assay [11] deals with T3, Aurora kinase A (Homo sapiens). The conditions noted are these: at 1 µM.
In assay [12] the target is Aurora kinase B (Homo sapiens) (UniProt Q96GD4). The conditions noted are these: at 0.1 µM.
For assay [13] the target is unchanged. The conditions noted are these: at 1 µM.
Assay [14] has as its target T4, Aurora kinase C (Homo sapiens) (UniProt Q9UQB9).
T4 sequence (whole entry): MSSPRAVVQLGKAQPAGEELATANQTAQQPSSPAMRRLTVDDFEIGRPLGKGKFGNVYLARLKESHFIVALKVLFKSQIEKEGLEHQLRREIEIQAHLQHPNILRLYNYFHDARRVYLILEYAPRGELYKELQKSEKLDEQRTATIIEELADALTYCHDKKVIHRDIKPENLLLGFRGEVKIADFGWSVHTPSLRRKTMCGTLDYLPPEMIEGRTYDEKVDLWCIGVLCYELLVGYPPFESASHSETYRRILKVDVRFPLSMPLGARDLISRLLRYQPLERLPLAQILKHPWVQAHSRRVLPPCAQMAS
The conditions noted are these: at 0.1 µM.

Assay [15] deals with T4, Aurora kinase C (Homo sapiens). The conditions noted are these: at 1 µM.
In assay [16] the target is Serine/threonine-protein kinase 10 (Homo sapiens) (UniProt O94804). The conditions noted are these: at 0.1 µM.
Serine/threonine-protein kinase 10 (Homo sapiens), sequence (O94804 whole entry, looked up): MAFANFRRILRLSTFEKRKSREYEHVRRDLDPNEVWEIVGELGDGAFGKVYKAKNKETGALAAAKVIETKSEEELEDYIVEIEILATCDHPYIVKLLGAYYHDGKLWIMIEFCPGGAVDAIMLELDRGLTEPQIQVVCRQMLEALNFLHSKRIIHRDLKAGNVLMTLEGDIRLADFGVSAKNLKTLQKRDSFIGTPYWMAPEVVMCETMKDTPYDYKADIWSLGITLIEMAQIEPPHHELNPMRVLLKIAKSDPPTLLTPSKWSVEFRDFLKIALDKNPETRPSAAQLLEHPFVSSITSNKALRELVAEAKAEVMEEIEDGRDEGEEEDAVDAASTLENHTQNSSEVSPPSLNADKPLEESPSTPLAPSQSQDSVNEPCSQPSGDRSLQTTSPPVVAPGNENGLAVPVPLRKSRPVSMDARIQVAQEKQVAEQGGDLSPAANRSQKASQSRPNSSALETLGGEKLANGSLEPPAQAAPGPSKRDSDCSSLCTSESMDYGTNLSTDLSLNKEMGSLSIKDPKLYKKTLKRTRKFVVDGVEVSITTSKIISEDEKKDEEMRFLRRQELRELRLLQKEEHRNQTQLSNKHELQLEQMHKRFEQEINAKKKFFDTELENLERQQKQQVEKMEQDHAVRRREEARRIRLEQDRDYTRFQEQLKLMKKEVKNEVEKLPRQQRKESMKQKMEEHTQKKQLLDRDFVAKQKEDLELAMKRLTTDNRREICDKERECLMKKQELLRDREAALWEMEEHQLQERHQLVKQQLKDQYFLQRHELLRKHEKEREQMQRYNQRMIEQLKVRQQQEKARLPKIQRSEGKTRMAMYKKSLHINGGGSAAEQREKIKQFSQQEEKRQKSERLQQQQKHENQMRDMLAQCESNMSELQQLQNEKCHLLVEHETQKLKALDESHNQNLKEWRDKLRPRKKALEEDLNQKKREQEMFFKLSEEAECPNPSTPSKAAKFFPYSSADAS
Assay [17] shares this target. The conditions noted are these: at 1 µM.
In assay [18] the target is T5, Mitogen-activated protein kinase kinase kinase kinase 2 (Homo sapiens) (UniProt Q12851).
T5 sequence (whole entry): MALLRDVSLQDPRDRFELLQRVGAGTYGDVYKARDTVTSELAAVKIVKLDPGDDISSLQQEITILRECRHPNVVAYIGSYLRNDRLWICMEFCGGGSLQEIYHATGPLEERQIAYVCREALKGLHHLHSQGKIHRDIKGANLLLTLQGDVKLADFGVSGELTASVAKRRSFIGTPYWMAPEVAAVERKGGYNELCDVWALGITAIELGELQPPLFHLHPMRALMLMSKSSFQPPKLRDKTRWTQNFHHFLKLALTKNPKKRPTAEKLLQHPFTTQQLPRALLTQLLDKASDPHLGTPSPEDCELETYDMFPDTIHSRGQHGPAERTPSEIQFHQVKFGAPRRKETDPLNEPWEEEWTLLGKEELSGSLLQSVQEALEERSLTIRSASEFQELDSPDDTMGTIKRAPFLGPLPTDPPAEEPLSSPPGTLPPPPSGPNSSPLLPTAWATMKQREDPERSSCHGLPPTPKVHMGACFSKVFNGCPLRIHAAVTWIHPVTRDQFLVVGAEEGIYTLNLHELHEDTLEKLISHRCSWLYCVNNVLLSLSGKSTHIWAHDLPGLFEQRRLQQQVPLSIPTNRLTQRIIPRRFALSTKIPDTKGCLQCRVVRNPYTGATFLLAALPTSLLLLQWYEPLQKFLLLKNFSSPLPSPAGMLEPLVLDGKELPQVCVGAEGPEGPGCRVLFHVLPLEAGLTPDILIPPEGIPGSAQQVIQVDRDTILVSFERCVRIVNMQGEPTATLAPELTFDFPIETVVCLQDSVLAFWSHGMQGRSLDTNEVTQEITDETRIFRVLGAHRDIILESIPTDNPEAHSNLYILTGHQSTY
The conditions noted are these: at 0.1 µM.

Assay [19] deals with T5, Mitogen-activated protein kinase kinase kinase kinase 2 (Homo sapiens). The conditions noted are these: at 1 µM.
In assay [20] the target is Mitogen-activated protein kinase kinase kinase kinase 4 (Homo sapiens) (UniProt O95819). The conditions noted are these: at 0.1 µM.
Mitogen-activated protein kinase kinase kinase kinase 4 (Homo sapiens), sequence (O95819 2-1239 limits assumed): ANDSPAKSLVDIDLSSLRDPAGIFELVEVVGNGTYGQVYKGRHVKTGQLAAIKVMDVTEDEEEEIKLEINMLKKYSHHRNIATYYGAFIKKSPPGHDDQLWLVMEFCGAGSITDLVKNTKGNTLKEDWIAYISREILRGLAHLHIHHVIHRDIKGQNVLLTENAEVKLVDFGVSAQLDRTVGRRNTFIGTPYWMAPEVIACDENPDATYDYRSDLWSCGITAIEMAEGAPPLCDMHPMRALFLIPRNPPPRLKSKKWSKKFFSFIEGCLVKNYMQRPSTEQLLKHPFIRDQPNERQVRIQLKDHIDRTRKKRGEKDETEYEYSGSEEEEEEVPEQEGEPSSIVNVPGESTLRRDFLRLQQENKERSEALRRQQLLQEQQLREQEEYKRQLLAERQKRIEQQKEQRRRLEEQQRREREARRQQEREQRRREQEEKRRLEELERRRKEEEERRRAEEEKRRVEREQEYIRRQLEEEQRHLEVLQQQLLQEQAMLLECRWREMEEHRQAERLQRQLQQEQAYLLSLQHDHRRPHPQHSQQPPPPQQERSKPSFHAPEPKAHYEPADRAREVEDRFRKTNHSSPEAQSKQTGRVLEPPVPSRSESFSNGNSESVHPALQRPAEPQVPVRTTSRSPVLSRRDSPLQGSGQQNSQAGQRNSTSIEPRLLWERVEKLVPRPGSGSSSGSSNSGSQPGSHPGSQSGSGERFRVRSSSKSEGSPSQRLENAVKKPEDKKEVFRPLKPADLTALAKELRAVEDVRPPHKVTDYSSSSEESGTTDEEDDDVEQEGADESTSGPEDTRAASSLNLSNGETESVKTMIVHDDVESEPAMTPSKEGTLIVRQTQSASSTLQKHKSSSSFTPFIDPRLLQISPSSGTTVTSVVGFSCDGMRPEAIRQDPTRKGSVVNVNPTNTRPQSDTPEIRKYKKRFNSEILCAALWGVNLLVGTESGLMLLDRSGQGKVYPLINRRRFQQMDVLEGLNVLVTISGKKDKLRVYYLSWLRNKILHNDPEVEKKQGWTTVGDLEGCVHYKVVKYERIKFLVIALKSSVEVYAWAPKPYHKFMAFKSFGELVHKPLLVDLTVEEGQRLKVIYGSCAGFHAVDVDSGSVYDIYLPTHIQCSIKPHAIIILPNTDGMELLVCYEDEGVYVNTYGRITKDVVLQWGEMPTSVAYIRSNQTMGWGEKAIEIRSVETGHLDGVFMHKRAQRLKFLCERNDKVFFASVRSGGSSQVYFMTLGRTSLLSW

The structures appear in SMILES notation.

NT-3 growth factor receptor (Homo sapiens), sequence (Q16288 32-839 limits assumed): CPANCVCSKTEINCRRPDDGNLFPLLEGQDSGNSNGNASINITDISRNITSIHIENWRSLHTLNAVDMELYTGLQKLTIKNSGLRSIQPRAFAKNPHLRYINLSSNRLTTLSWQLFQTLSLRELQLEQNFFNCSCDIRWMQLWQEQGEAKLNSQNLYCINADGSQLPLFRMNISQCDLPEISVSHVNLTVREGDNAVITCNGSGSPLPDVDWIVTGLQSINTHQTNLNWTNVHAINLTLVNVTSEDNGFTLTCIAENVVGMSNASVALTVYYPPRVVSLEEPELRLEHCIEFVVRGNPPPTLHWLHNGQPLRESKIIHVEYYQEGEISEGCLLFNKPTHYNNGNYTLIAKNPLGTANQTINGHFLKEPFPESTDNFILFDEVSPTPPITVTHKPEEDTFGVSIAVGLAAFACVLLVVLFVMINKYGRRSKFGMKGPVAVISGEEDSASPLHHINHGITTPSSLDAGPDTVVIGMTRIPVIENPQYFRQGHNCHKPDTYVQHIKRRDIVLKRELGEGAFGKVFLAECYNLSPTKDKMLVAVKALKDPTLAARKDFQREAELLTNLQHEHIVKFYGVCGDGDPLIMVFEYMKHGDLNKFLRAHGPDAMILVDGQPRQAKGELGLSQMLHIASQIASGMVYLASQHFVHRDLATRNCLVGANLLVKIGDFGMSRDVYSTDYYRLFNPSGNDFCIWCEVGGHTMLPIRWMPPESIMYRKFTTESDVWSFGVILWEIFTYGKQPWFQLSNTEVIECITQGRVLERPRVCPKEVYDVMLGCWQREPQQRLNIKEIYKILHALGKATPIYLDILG
BDNF/NT-3 growth factors receptor (Homo sapiens), sequence (Q16620 32-822 limits assumed): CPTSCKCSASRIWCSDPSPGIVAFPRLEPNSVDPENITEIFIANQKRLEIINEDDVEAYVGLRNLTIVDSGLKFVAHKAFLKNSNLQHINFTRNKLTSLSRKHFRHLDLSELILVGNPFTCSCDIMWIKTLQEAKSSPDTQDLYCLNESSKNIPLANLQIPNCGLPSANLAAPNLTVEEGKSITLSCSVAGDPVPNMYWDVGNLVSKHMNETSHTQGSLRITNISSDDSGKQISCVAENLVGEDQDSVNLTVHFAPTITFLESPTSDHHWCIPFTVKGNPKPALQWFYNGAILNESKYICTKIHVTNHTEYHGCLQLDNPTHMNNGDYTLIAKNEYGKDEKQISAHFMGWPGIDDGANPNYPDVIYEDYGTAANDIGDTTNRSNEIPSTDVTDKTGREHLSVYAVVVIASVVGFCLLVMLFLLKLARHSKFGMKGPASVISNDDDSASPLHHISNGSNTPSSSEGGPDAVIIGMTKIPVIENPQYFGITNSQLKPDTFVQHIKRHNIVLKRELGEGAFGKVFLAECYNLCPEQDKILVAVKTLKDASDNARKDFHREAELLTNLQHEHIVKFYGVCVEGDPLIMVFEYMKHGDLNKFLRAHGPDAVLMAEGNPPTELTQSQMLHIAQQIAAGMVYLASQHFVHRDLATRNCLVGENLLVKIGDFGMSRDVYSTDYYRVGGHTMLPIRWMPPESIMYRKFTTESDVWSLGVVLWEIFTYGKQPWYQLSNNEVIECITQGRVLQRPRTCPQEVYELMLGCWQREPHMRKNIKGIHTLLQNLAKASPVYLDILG

By inhibition is commonly meant the drop in the measured response relative to a control, in per cent. Regarding `CCN1CCC(CC(=O)Nc2n[nH]c3nc(-c4cccs4)c(Br)cc23)CC1`, the inhibition in assay [1] was 0.88%; in [2], -0.35%; in assay [3] it was -1.99%; in assay [4] it was -0.62%; in [5] it was 0.26%; in [6], -1.07%. Moreover, the inhibition in assay [7] was -3.55%; in [8], -2.72%; in [9], -0.41%; in [10] it was -2.72%; in assay [11], 0.27%; in [12], -0.51%. Moreover, the inhibition in [13] is 3.7%; in assay [14], -1.4%; in assay [15], -3.08%; in assay [16] it was -1.57%; in assay [17], 1.93%; in assay [18], 0.32%. Also, the inhibition in assay [19] was 2.2%; in [20], 0.23%.

As to `COc1ccc(-c2coc3ncnc(N)c23)cc1`, the inhibition in assay [1] was found to be 2.06%; in assay [2], 2.05%; in [3], 1.62%; in assay [4] it was 2.53%; in assay [5] it was 2.68%; in assay [6], 2.99%. The inhibition in assay [7] is 6.19%; in [8], -3.01%; in assay [9], 11.5%; in assay [10] it was 3.09%; in assay [11], 7.06%; in [12] it was 3.4%. Moreover, the inhibition in assay [13] was 8.81%; in [14], 1.56%; in [15] it was 15.3%; in assay [16], 3.11%; in assay [17], 8.06%; in assay [18], 1.83%. Moreover, the inhibition is 6.08% in [19] and 4.43% in assay [20].

With `O=C1NC(=O)C(N2CCc3ccccc32)=C1c1ccc(Cl)cc1`, the inhibition in assay [1] is 3.04%; in assay [2], 3.69%; in assay [3], 7%; in assay [4], 2.99%; in assay [5], 4.89%; in assay [6] it was 5.42%. The inhibition is 8.99% in [7]; -4.08% in assay [8]; 2.25% in assay [9]; 2.79% in assay [10]; 15.5% in assay [11]; 5.02% in [12]. For the same compound, the inhibition in assay [13] is 13.8%; in assay [14], 3.07%; in assay [15] it was 15.9%; in assay [16] it was 7.48%; in [17] it was 8.68%; in assay [18], 1.87%. The inhibition in assay [19] was 6.3%; in assay [20] it was 4.26%.

With `COc1cc(C=NNc2ncnc3c2cnn3-c2ccccc2)ccc1O`, the inhibition in [1] was determined as 14.3%; in assay [2], 5.2%; in assay [3], 33.1%; in assay [4] it was 5.23%; in [5], 34.6%; in assay [6], 3.66%. For the same compound, the inhibition was 5.94% in assay [7]; -0.09% in assay [8]; 10.5% in [9]; 23% in [10]; 94% in assay [11]; 11.5% in assay [12]. For the same compound, the inhibition in assay [13] was 56.8%; in assay [14], 9.9%; in [15], 88.3%; in assay [16], 5.58%; in [17] it was 26.1%; in [18], 4.63%. Further, the inhibition in assay [19] was determined as 19.3%; in assay [20], 28.1%.

`COc1cc2ncn(-c3cc(OCc4ccccc4Cl)c(C(N)=O)s3)c2cc1OC`: the inhibition in assay [1] came out at 2.92%; in assay [2], 2.11%; in assay [3], 13.7%; in [4] it was 3.13%; in [5], 20.4%; in assay [6] it was 2.99%. The inhibition turned out to be 13.2% in assay [7]; 2.29% in assay [8]; 0.54% in [9]; 1.9% in [10]; 23.5% in [11]; 4.78% in assay [12]. Besides, the inhibition is 29.9% in assay [13]; 2.35% in assay [14]; 40.5% in [15]; 67.3% in [16]; 99% in [17]; 7% in assay [18]. Moreover, the inhibition in assay [19] came to 30.8%; in assay [20] it was 13.9%.

For the compound `CCn1c(-c2nonc2N)nc2c(C#CC(C)(C)O)nc(CN3CCCC3)cc21`, the inhibition is -1.66% in assay [1]; -0.98% in [2]; -0.47% in [3]; -1.68% in assay [4]; -2.34% in [5]; 1.55% in [6]. For the same compound, the inhibition came out at 2.08% in [7]; 3.47% in assay [8]; 5.1% in assay [9]; 0.54% in [10]; 3.35% in [11]; 0.07% in assay [12]. Further, the inhibition in assay [13] is 4.15%; in assay [14] it was 0.15%; in assay [15], 23.3%; in assay [16], -1.82%; in [17], 1.24%; in assay [18] it was 1.94%. In addition, the inhibition in [19] came out at 1.87%; in assay [20] it was 1.68%.
